Screens deposited in PubChem BioAssay by National Center for Advancing Translational Sciences (NCATS).
Shown is part of a subset that was picked to be rich in hits.
VP16 counter – VP16 counterscreen qHTS for inhibitors of ROR gamma transcriptional activity; 3.5% of 310,000 active; AID 2546, 2010; Drosophila S2 Gal4-VP16 UAS-luciferase, luminescence, 20 h; Potency, µM (series often up to 53.6 µM), for the others: at the top dose activity, negative = inhibition, hits mostly inhibitors;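 also: Gal4-VP16 expression switched on by copper sulfate through the metallothionein promoter; potency is read from the fitted curve at half-maximal effect; % is scaled to controls: 0 for no effect and ±100 for the full control effect; nearly all actives have a fitted effect of over 50% in size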
Giardia kill – Small Molecules that selectively kill Giardia lamblia: qHTS | Giardia lamblia trophozoite viability | activity change, % at 7.66 µM, hits read low | 0.15% of 340,000 active; in the data active = activity change below about -80%; inconclusive = between about -30% and that limit;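 also: parasites exposed to compound for two days anaerobically before the ATP read; % is scaled to controls: 0 for no effect and ±100 for the full control effect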
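Giardia trophozoites, 100 cells per well, were exposed to compounds for 48 hrs at 37 deg C under anaerobic conditions; viability was then read as ATP content by bioluminescence after 15-30 min at room temperature.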
RORg inh – qHTS for inhibitors of ROR gamma transcriptional activity; Potency, µM (series often up to 53.6 µM), inactives show top-dose activity change, negative = inhibition, most hits filed as inhibitors; 5.4% of 310,000 active; Drosophila S2 Gal4-RORgamma UAS-luciferase reporter, 20 h; also: potency is read from the fitted curve at half-maximal effect; % is scaled to controls: 0 for no effect and ±100 for the full control effect; nearly all actives have a fitted effect of over 60% in size
Target sequence (P51450 whole entry, looked up, the tested form may be a part): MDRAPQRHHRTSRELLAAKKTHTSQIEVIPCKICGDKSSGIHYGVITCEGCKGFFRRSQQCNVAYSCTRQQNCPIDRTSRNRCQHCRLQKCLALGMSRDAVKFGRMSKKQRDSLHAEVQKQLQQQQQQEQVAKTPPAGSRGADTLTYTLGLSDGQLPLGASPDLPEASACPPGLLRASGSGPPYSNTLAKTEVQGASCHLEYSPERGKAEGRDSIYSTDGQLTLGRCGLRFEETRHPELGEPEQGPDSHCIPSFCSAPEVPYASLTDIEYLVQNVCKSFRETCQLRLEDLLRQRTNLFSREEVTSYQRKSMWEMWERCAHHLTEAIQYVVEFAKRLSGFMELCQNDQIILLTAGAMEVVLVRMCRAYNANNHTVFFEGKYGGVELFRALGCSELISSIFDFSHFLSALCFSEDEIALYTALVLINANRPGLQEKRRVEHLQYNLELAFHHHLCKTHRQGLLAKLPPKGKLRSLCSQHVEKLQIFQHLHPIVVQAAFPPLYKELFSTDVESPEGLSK
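Read-out: Photinus luciferase luminescence; inhibitors lower reporter signal. Insect Schneider cells with Gal4-ROR gamma fusion under metallothionein promoter, UAS reporter; 700 uM final copper sulfate induction, 20 hr, ambient temperature.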
Integrin act MD – qHTS for Activators of Integrin-Mediated Alleviation for Muscular Dystrophy; 0.064% of 350,000 active; AID 624291, 2012; Potency, µM (titrated, usually from 38.3 µM), for the others: top-dose activation, most hits filed as activators; alpha7betagal myoblasts, beta-gal FDG fluorescence, 48 h;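 also: potency is read from the fitted curve at half-maximal effect; 100% = response of the positive control SU9516; nearly all actives have a fitted effect of over 60% in size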
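Alpha7betagal+/- myoblasts (passage 13) were plated 16-24 hr, then exposed to compounds (1:260 dilution of DMSO stock) for 48 hours at 37C. After MPER lysis, β-galactosidase reporter activity was read as FDG fluorescence (ex 480/em 540) after 30 minutes.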
ERG-DNA inh – qHTS for Small Molecule Inhibitors of the ERG Ets/DNA interaction | fluorescence polarization, His-ERG Ets domain / labelled DNA | Potency, µM (titrated, usually from 76.9 µM), for inactives: at the top dose FP activity, negative = inhibition, most hits filed as inhibitors | 0.028% of 370,000 active | AID 624246, 2012; active = well fitted inhibition curve with a large enough effect in the polarisation, with a control signal flat; inconclusive = small, poorly fitted or top-dose-only effect, or effect the other way, or a change in a side signal; inactive = no such curve, though single readings can be large or run the other way; the % refers to the polarisation;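 also: polarization taken with two DNA probes labelled with fluorescein and Texas red; potency is read from the fitted curve at half-maximal effect; % of control where 0% means no effect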
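His-tagged ERG Ets domain (1 uM in the protein solution; 300mM KCl, 50mM Tris-HCl, 1mM EDTA, 1mM DTT, pH 7.5) received compound, then a probe mix of 5 nM fluorescein-DNA and 100nM Texas-615-DNA. Fluorescence polarization was read for both dyes.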
* marks the source's active call; other numbers are inactive results; u = inconclusive; x = not tested or not shown; [ ] = remark or other dose. Unless noted, calls follow the shape of the dose curve; as a rule, active = well fitted curve in the direction sought with a large enough effect; inconclusive = small, poorly fitted or top-dose-only effect, or another doubt; inactive = no such curve, though single readings can be large; an effect the other way counts as inactive or inconclusive.

SMILES	VP16 counter	Giardia kill	RORg inh	Integrin act MD	ERG-DNA inh
Clc1cccc(-c2nc(-c3ccccn3)no2)c1	8.9µM*	u	5µM*	-16%	0%
CCCSCCCNC(=O)c1ccc2nc(Cc3ccccc3)oc2c1	x	x	x	x	7%
CCOc1ccc(NC(=S)N(Cc2ccc(N(C)C)cc2)Cc2ccco2)cc1	32µM*	-23	u	-42%	8%
C=CCOC(=O)N[C@H](C[N+](=O)[O-])c1ccccc1	6%	x	11%	x	x
C=CCN(CC=C)C(=S)NC(=O)/C=C/c1ccc(OC)cc1	-13%	-16	-21%	-9%	-9%
CCc1ccc(C(=O)Nc2nc3ccccc3[nH]2)cc1	4µM*	-94*	2.2µM*	u	3%
O=C(N/N=C/c1c[nH]c2ccccc12)c1ccncc1	u	-4	u	22%	-7%
O=C(N/N=C/c1cc([N+](=O)[O-])ccc1O)c1ccc(COc2ccc3c(c2)CCC3)o1	1.4µM*	-12	2.2µM*	-39%	-8%
CCc1ccccc1-n1cnc2cc(C(=O)NC3CCCCCC3)ccc21	x	x	x	x	1%
O=C(Nc1nnc(-c2ccc3c(c2)CCCC3)o1)c1ccccc1Cl	0.79µM*	-12	1.3µM*	-20%	-9%
C/C(Cn1cnc([N+](=O)[O-])n1)=N\NC(=O)c1ccc(Br)cc1	-4%	-2	u	2%	-6%
CCOC(=O)c1oc2cc(C)cc(C)c2c1C	13%	4	u	u	0%
O=C1CCCc2ccccc2N1Cc1c(Cl)cccc1Cl	u	8	1.8µM*	17%	2%
O=C(O)c1ccccc1C=NNc1ccccn1	x	5	x	-29%	-5%
Cc1ccc(C)c(C(C)NC(=S)NCc2ccc(F)cc2)c1 (stereo not drawn)	1.4µM*	10	5µM*	-28%	-7%
CCOC(=O)NC(=S)Nc1ccc(C(C)(C)C)cc1Br	10µM*	11	3.5µM*	-11%	u
O=c1c(Cl)nc2cc(Cl)ccc2n1CCNc1ncc(C(F)(F)F)cc1Cl	5µM*	-11	11µM*	-5%	-4%
CSc1cccc(NC(=S)N(CCCN2CCCC(C)C2)Cc2cccs2)c1 (stereo not drawn)	27%[10 µM]	9	11µM*	-55%	13%
O=C(Nc1nc2ccc(F)cc2s1)c1nc(S(=O)(=O)Cc2ccccc2F)ncc1Cl	x	x	x	x	4%
O=C(c1ccccc1)c1ncc[nH]1	30%	-16	17%	10%	3%
Oc1ccccc1N=Cc1c(O)ccc2ccccc12	u	-10	8.9µM*	0%	46%
c1ccc(-c2nccc(-c3ccco3)n2)nc1	-26%	-3	13µM*	8%	8%
Cc1cnc(NC(=O)CSc2nnc(Cc3ccccc3)o2)s1	4%	14	10µM*	-11%	-6%
CCc1cc2c(cc3c(=O)n(CC(=O)N4CCCCC4)ncn32)s1	x	x	x	x	5%
CCCCC(=O)NC(c1cccc([N+](=O)[O-])c1)c1ccc2cccnc2c1O (stereo not drawn)	x	0	x	-54%	3%
SMILES	VP16 counter	Giardia kill	RORg inh	Integrin act MD	ERG-DNA inh
CCC(C(=O)Nc1ccc(C)c(Cl)c1)n1c(=O)c(-c2ccccc2NC(C)=O)nc2ccccc21 (stereo not drawn)	x	x	x	x	1%
CC(=O)Nc1ccc(NC(=S)NC(=O)/C=C/c2ccco2)cc1	17%	13	20%	-2%	32%
Cc1[nH]nc2c1C(c1ccc(-c3ccc(Cl)cc3)o1)C(C#N)=C(N)O2 (stereo not drawn)	u	-14	u	-51%	1%
CCC(=O)N[C@@H]1Cc2ccccc2[C@@H](c2ccccc2)C1	8.9µM*	x	-38%	x	x
CCN(CC)c1ccc(/C=N/NC(=O)c2cccc(S(=O)(=O)Nc3ccccc3OC)c2)cc1	8.9µM*	-3	6.3µM*	-2%	3%
Cc1ccc(Cn2c(C(=O)Nc3cccc(Cl)c3)cc3sccc32)cc1	x	x	x	x	-2%
COCc1[nH]c(=S)c(C#N)cc1C(=O)OC	-21%	4	u	0%	-14%
Cc1ccc(-c2nnc3ccc(SCC(=O)c4ccccc4)nn23)cc1	x	0	x	x	x
Cc1cc(C)c2oc(-c3ccc(C)c(NC(=S)NC(=O)/C=C/c4ccco4)c3)nc2c1	1.4µM*	-24	0.25µM*	11%	11%
CC1=NN(C(=O)c2cccnc2)C(O)(C(F)(F)F)C1 (stereo not drawn)	13µM*	-6	7.9µM*	35%	0%
O=C(Nc1nc2ccccc2[nH]1)c1cc2ccccc2o1	7.9µM*	u	2.5µM*	-7%	-8%
Oc1ccc(/C=N/NC(=S)NCCN2CCOCC2)c(O)c1	-10%	-23	13µM*	3%	2%
CC(=O)Nc1ccc(NC(=S)NC(=O)C2CC2)cc1	-2%	-8	-4%	5%	1%
Cc1cccc(C(=O)N2CCc3cc(CNS(=O)(=O)c4ccc(Cl)s4)ccc32)c1	x	x	x	x	0%
CNC(=S)Nc1sc2c(c1C(=O)OC)CCC2	u	0	1.3µM*	11%	8%
CCOCCCNC(=S)Nc1cc(C)cc(C)c1	10µM*	-13	6.3µM*	11%	0%
O=C(NCCO)c1ccc2c3n(nc2c1)-c1ccccc1CO3	u	u	4.5µM*	11%	1%
Nc1cccc2c1C(=O)N(C(=O)/C=C/c1cccc(F)c1)C2=O	22µM*	-6	u	0%	1%
Cc1ccc(CC(=O)N2CCN(c3ccc([N+](=O)[O-])cc3)CC2)cc1	35µM*	-14	u	-29%	-10%
Cc1ccc(OCC(=O)Nc2ccc3nc(SCC(=O)N4CCOCC4)sc3c2)cc1	x	x	x	x	1%
CCCCN(C(=O)C1CC(=O)N(c2ccc(C)cc2)C1)c1c(N)n(CCC)c(=O)[nH]c1=O (stereo not drawn)	x	0	x	12%	-2%
COc1ccc(NC(=O)c2c(NC(=O)CNCc3ccco3)sc3c2CCC3)c(OC)c1	2.5µM*	5	1.1µM*	-3%	10%
Cc1ccc(Cc2cnc(N3C(=N)SC(C)C3=O)s2)cc1 (stereo not drawn)	3.2µM*	-6	5µM*	-31%	9%
CCc1ccccc1NC(=O)N1CCN(c2nnc(C)c3c(C)n(-c4ccccc4)nc23)CC1	x	x	x	x	2%
COc1cccc(C(=O)NNC(=O)Cc2cccs2)c1	-3%	-12	18%	4%	0%
CC(C)Oc1ccccc1/C=N/NC(=O)c1ccc(F)cc1	6%	15	-37%	22%	x
